PubChem BioAssay (NCI)
About 79,000 compounds went through this panel and 15% of them were active in at least one assay; those are over-represented in the sample as a whole. A number with no mark means an inactive call. Calls of active or inactive are those of the source. No stated cut-off is given here; in the data, active means growth inhibition above about 70%; inactive means the rest.

How the values were obtained:
[1] = NCI Yeast Anticancer Drug Screen. Data for the rad50 strain (AID 155);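 further: 0% = growth of vehicle-only cultures of the same strain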; details: S. cerevisiae rad50 strain growth inhibition; at 50.0 µM; active compounds read high
Method in brief: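 Genetically altered yeast (DNA repair pathway); compound treatment; growth inhibition vs vehicle ctrl.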

[2] = NCI Yeast Anticancer Drug Screen. Data for the mec2-1 strain (AID 157); details: S. cerevisiae mec2-1 strain, at 50.0 µM, active compounds read high
Method in brief: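 Strain: mec2-1 (DNA repair/cell cycle alteration). Compound exposure, then growth measured; inhibition expressed relative to vehicle.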

[3] = NCI Yeast Anticancer Drug Screen. Data for the sgs1 mgt1 strain (AID 161);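 further: 0% = growth of cultures given vehicle only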; details: S. cerevisiae sgs1 mgt1 strain, at 50.0 µM, active compounds read high
Method in brief: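 Read-out: growth inhibition vs vehicle controls. Cells: mutant yeast strain deficient in DNA damage repair.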

[4] = NCI Yeast Anticancer Drug Screen. Data for the cln2 rad14 strain (AID 165);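 further: 0% = growth equal to vehicle treated cultures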; details: S. cerevisiae cln2 rad14 strain, at 50.0 µM, active compounds read high
Method in brief: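 Compounds are applied to the cln2 rad14 yeast strain, and growth is then compared with that of vehicle-treated cultures to give inhibition.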

[5] = NCI Yeast Anticancer Drug Screen. Data for the bub3 strain (AID 167); details: S. cerevisiae bub3 mutant strain, at 50.0 µM, active compounds read high
Method in brief: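 Yeast carrying a defined mutation is treated with each compound, and growth is compared with that of vehicle-exposed cells to give inhibition.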

[6] = NCI Yeast Anticancer Drug Screen. Data for the mlh1 rad18 strain (AID 175); details: S. cerevisiae mlh1 rad18 strain growth inhibition; at 50.0 µM; active compounds read high
Method in brief: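 Read-out is yeast growth inhibition, calculated against vehicle-only controls. The compound was applied to a strain engineered with DNA damage repair alterations.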

| SMILES | growth inhibition [1] | growth inhibition [2] | growth inhibition [3] | growth inhibition [4] | growth inhibition [5] | growth inhibition [6] |
| --- | --- | --- | --- | --- | --- | --- |
| CCOC(=O)c1cnc(SC)nc1Nc1ccc(OC)cc1 | 47.4% | 8.55% | 7.35% | 9.6% | 21.2% | 50.1% |
| CC1([C@H]2CC[C@H]3[C@@H]4CC[C@H]5OC(=O)CC[C@]5(C)[C@H]4CC[C@]23C)SCCS1 | 20.7% | -19% | 12.5% | 8.6% | 8.55% | 14.8% |
| CCCCCCCCCCCCCCCCn1/c(=N\N=O)sc2ccccc21 | -9.65% | -17.9% | -8.4% | 11.6% | -0.4% | -0.25% |
| O=C(O)C(=O)Cc1ccccc1 | 11.2% | -14.2% | -4.85% | 19.9% | 0.85% | 14.9% |
| CCCCCCCCCCCCCCCC[N+]1(C)CCC[N+](C)(CCCCCCCCCCCCCCCC)CC1 (configuration not stated) | -5.25% | -21% | -2.65% | -22.6% | -8.4% | -0.1% |
| C[C@@H]1CC[C@@H](C)[C@](C)(CCc2ccoc2)C/C=C\C=C/1C(=O)O | 85.2% (active) | 85.8% (active) | 73.8% (active) | 84.7% (active) | 68.8% | 78.2% (active) |
| CC(=O)OCC1OC(Nc2[nH]c(=O)[nH]c(=O)c2N=O)C(OC(C)=O)C(OC(C)=O)C1OC(C)=O (configuration not stated) | 5.75% | 3.75% | 0.95% | -1.5% | -1.7% | -10.3% |
| CCOC(=O)c1c[nH]n(Cc2ccccc2)c1=O | 12% | 13.4% | 2.95% | -23.2% | 13.6% | -1.2% |
| COC(=O)C(CCS(=O)(=O)CC(=O)C(=O)Nc1cccc(C(C)=O)c1)C(=O)OC | -12.6% | -15.1% | -16.1% | -17.1% | -26.2% | -5.95% |
| COC(=O)NN(C(=O)OC)C12CCCC1N(C(=O)OC)N(C(=O)OC)c1c2ccc2ccccc12 (configuration not stated) | 32.1% | -1.55% | 0.6% | -4.9% | 1.9% | 6.75% |
| Cc1ccc(S(=O)(=O)OCC2CC=CCC2COS(=O)(=O)c2ccc(C)cc2)cc1 (configuration not stated) | 5.4% | -8.2% | -9.75% | -15.2% | 6% | 28.8% |
| Cc1ccc2c(c1)C1(OC(=O)c3ccccc31)c1ccc(F)cc1O2 (configuration not stated) | 55% | 12.8% | 36.9% | 36.8% | 22.7% | 18.1% |
| C[N+]1(CCc2ccccc2)CCOCC1 | -13.6% | 3.9% | 0.8% | -38% | 1.5% | 2.8% |
| CCc1ccc(Cc2ccc(CC)c(NC(=O)C(=O)C3NC(=S)NC3=O)c2CC)c(CC)c1NC(=O)C(=O)C1NC(=S)NC1=O (configuration not stated) | -5.2% | -9.5% | 5.25% | 5.1% | 3.85% | -3.65% |
| CC(=O)c1cccc(N2COC(C)(C)c3nc4ccccc4n3C2)c1 | 5.9% | -9.85% | -20.1% | 12.8% | -19.9% | -0.05% |
| CCCCCCCCCC/C=C/c1c(C)[nH]c2ccccc2c1=O | -11.9% | 8.7% | -6.3% | -6.5% | -8.45% | -11.1% |
| COc1cc(C2SC(N)=Nc3c2c(C)nn3C(=O)c2ccccc2O)ccc1O (configuration not stated) | -4.9% | 24.1% | 22.5% | -1.35% | 40.4% | 16% |
| CC(C)CCCC(C)C1CCC2C3CC=C4C(C)(C)C(OC(=O)c5ccccc5)CCC4(C)C3CCC12C (configuration not stated) | 13.9% | -6.6% | -4.35% | -4.35% | 5.85% | -1.3% |
| CSC1=Nc2cccnc2Nc2cscc21 | -9.25% | -6% | 22.1% | 9.65% | -3.8% | 25.1% |

| SMILES | growth inhibition [1] | growth inhibition [2] | growth inhibition [3] | growth inhibition [4] | growth inhibition [5] | growth inhibition [6] |
| --- | --- | --- | --- | --- | --- | --- |
| O=S1(=O)CCC(N(N=C2CCCCC2)c2ccccc2)C1 (configuration not stated) | 96.5% (active) | 98.3% (active) | 98.5% (active) | 96.8% (active) | 98.4% (active) | 98% (active) |
| O=C(Nn1cnc2ccccc2c1=O)c1ccc(NC(=S)Nc2ccccc2)cc1 | 63.5% | -16.4% | 52.7% | -27.8% | -1.45% | 7.5% |
| O=C(NC(=O)c1cccc(Cl)c1)Nc1ccccc1 | 3.1% | -15.1% | -19.6% | -22% | -10.7% | -5.15% |
| CC(c1ccccc1)n1cnc2c(N(CCO)CCO)ncnc21 (configuration not stated) | 2.5% | -1.6% | 9.45% | -4.05% | 9.85% | 11.7% |
| c1scc2c1COCCOCCOCCOCCOCCOCCOC2 | -21.7% | -14.8% | 10.4% | 5.05% | 6.3% | -6.9% |
| Cc1cccc(N2CCC(O)C2)c1 (configuration not stated) | -5.3% | 7.25% | -0.1% | 9.35% | -6.9% | -21.1% |
| Clc1cccc(N2CCN(CCN3CCc4c([nH]c5ccccc45)C3c3cccnc3)CC2)c1 (configuration not stated) | 2.2% | -21.7% | -7.85% | 9.45% | -9.75% | -12% |
| CS(=O)(=O)C1CCCCC1SC#N (configuration not stated) | -5.1% | -16.7% | -14.5% | -19% | 4.1% | 3.45% |
| COc1cc2c(cc1OC)C1(c3ccccc3)ON=C(c3ccccc3)N1CS2 (configuration not stated) | -14.1% | -12.4% | 8.95% | -32.4% | -7.05% | -11.1% |
| O=S(=O)(c1ccc(NC(=S)NCc2ccco2)cc1)N1CCCCC1 | 46% | 5.6% | 42.1% | 38.3% | 28.9% | 25.6% |
| COc1cccc2cc(-c3c[nH]c4ccccc34)c(=O)oc12 | 1% | 11.2% | 11.2% | 7% | 1.65% | 0.75% |
| CN(C)c1ccc(/C=C2\CCc3ccccc3C2=O)cc1Br | 5.6% | -12.1% | -13.9% | -9.05% | 3.95% | -26.6% |
| CN(Cc1ccccc1)C(=O)Nc1ccc(F)c([N+](=O)[O-])c1 | 7.95% | 28.6% | 21.9% | -4.2% | 50.6% | 16.2% |
| COC(=O)c1c2c(cc3c1CC1(Cc4cc5c(c(C(C)=O)c4C1)CCC5)C3)CCC2 (configuration not stated) | -34.1% | -15.5% | -63.8% | -4.1% | -20.7% | -41.5% |
| CC1CCCCNC1=S (configuration not stated) | -6.95% | 19.6% | 19.9% | 6.6% | 17.8% | 27.1% |
| O=C(C(=O)c1cc(-c2ccccc2)nc2ccc3ccccc3c12)c1ccccc1 | -24.3% | -5.65% | -1.05% | 13.9% | 30.1% | 14.3% |
| O=c1nc2n(cc1/C=C\Br)C1CC(O)C(CO2)O1 (configuration not stated) | -51% | -24.6% | -24.1% | 13.3% | -1.5% | -23.6% |
| COC1/C=C\OC2(C)Oc3c(C)c(O)c4c(O)c(c5sc(N)nc5c4c3C2=O)NC(=O)/C(C)=C\C=C\C(C)C(O)C(C)C(O)C(C)C(OC(C)=O)C1C (configuration not stated) | -2.25% | 16.6% | 4.75% | 14.8% | 22.1% | 10.8% |
